Source: PubChem BioAssay
MARV entry inh: Marburg virus entry inhibition | Potency, µM (titrated, usually from 37.8 µM), without a hit: at the highest dose activity change, negative = inhibition, usual class: inhibitors | actives 1.8% (n = 300,000) | Marburg virus pseudotyped entry inhibition, cell reporter; calls by dose curve; tested in HEK293 cells; also: potency is read from the fitted curve at half-maximal effect; % is scaled to controls: 0 for no effect and ±100 for the full control effect
LASV entry inh: blocks Lassa virus binding to or entry into cells; Lassa virus pseudotype entry inhibition, cell reporter; Potency, µM (titrated, usually from 37.9 µM), without a hit: top-dose activity change, negative = inhibition, actives largely listed as inhibitors; actives 1.2% (n = 300,000); calls by dose curve; tested in HEK293 cells; also: potency is read from the fitted curve at half-maximal effect; % is scaled to controls: 0 for no effect and ±100 for the full control effect; nearly all actives have a fitted effect of over 50% in size
AMA1 RON2 block: AMA1-RON2 (P. falciparum) interaction inhibition; AID 720542; actives 0.2% (n = 360,000); AlphaScreen AMA1-biotinylated RON2 peptide binding; Potency, µM (series often up to 58.2 µM), for inactives: at the highest dose activity change, negative = inhibition, hits mostly inhibitors; active = well fitted inhibition curve with a large enough effect; inconclusive = small, poorly fitted or top-dose-only effect; inactive = no such curve, though single readings can be large or run the other way;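 also: potency is read from the fitted curve at half-maximal effect; 0% = vehicle wells and -100% = peptide control; nearly all actives have a fitted effect of over 45% in size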
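AMA1 (3D7) with his tag at 25 nM final met compounds first, then biotinylated RON2 peptide at 25 nM; detection used donor plus acceptor beads, 10 µg/mL apiece, read by AlphaScreen after 30 min at room temperature.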
Shiga toxin inh: inhibitors of Shiga toxin in Vero cells. Vero cells, Shiga toxin protein synthesis inhibition reporter. inhibition, % at 38.7 µM. actives 9.2% (n = 290,000). AID 2315; in the data active = inhibition mostly above about 28%, no sharp cut-off; inactive = mostly below about 43%; also: 0% is about no effect
CHX counter: affects cycloheximide protein synthesis inhibition readout, counter-screen. cell reporter, cycloheximide protein synthesis inhibition counterscreen. max response, %. actives 12% (n = 300,000). AID 2314; in the data active = max response mostly above about 13%, no sharp cut-off; inactive = mostly below about 14%; also: read at 38.3 µM for the half of the compounds with a filed dose; 0% is about no effect
Starred values were filed as active, the others as inactive; ? = inconclusive; nt = no result shown; [ ] = dose if it differs, or a comment. Only a selection was taken, and hits are over-represented in it overall.

SMILES	MARV entry inh	LASV entry inh	AMA1 RON2 block	Shiga toxin inh	CHX counter
Cc1ccc2cc(C#N)c(SCC(=O)NCC3CCCO3)nc2c1 (stereo not given)	4%[46.1 µM]	-3%	2%	24	-4
N#C/C(=C\c1ccc(O)cc1)C(=O)O (tested in a mixture with another compound)	nt	nt	0%	nt	nt
CCC(=O)Nc1ccc(S(=O)(=O)Nc2cccnc2)cc1	8%	12%	2%	-18	-3
CCOC(=O)Cc1csc(NC(=O)c2ccc(Cl)nc2)n1	?	-26%	28%	-7	-2
CCNC(=S)N1CCc2ccccc2C1	17%[46.1 µM]	2%	-1%	-4	9
Cc1[nH]c2ccccc2c1/C=N/NC(=O)c1cccc(F)c1	nt	nt	58%	62*	26*
N#Cc1nc(-c2ccccc2Cl)oc1NCC1CCCO1 (stereo not given)	nt	nt	-13%	91*	16
CCCCC/C(=N\NC(=O)Nc1ccccc1)c1ccccc1	?	12%	-20%	23	-6
O=C(CNCc1ccccc1)Nc1ccc(F)cc1	-1%	17%	4%	14	35*
O=S(=O)(c1ccc(C(F)(F)F)cc1)N1CCN(CCc2ccccc2)CC1	?	-12%[46.1 µM]	-2%	-6	-5
O=C(CSc1ccccc1)N1CCN(c2ccccn2)CC1	7%[46.1 µM]	-2%	-8%	30	15*
COc1ccc(CC(=O)Nc2cc(Cl)ccc2O)cc1	-7%	25%	-4%	8	11*
CCOC(=O)C1CCCN(C(=O)CNC(=O)c2nn(-c3ccc(OC)c(Cl)c3)c(=O)c3ccccc23)C1 (stereo not given)	-22%[46.1 µM]	?	-7%	16	15
CCCOc1ccc(F)cc1-c1cc(C(=O)Nc2ccc(C(C)C)cc2)[nH]n1	nt	nt	0%	nt	nt
CSc1nc(N)nc(SCC(=O)c2ccccc2)c1C#N	24%	-21%	-1%	58	19*
CS(=O)(=O)N(CCCC(=O)N1CCCCCC1)c1cccc(Cl)c1	nt	nt	-5%	-17	-1
O=C(CSCc1c(Cl)cccc1Cl)Nc1ccc2c(c1)OCCO2	6%	5%	-41%	76*	59*
Cc1ccc(C(=O)N2c3ccccc3CC2C)o1 (stereo not given)	?	?	-28%	92*	39*
COc1ccc(-c2cc(-c3ccc(Cl)cc3)n[nH]2)c(O)c1	nt	nt	108%	92*	37*
CC(C)C[C@H]1COc2cc(N3CCC[C@@H]3CO)ccc2S(=O)(=O)N1	nt	nt	9%	nt	nt
CCOC(=O)c1cnc(-c2cccc(OC)c2)[nH]c1=O	1%	1%	-8%	12	15*
O=C(Nc1cccc(-c2nc3ncccc3o2)c1)c1ccc(-c2cccc(Cl)c2Cl)o1	6%[46.1 µM]	-19%[46.1 µM]	nt	nt	nt
CCCCNS(=O)(=O)c1ccc2nc(-c3cccnc3)cc(C(=O)NCCCOC(C)C)c2c1	nt	2%[46.1 µM]	nt	nt	nt
Cc1cc(O)cc2c(=O)c3ccccc3sc12	-1%[46.1 µM]	4%	13%	131*	42*
S=C1NNC2(NN1)C1CC3CC(C1)CC2C3	0%	0%	11%	45*	32*
SMILES	MARV entry inh	LASV entry inh	AMA1 RON2 block	Shiga toxin inh	CHX counter
CCc1cccc(-n2c(=O)c3cccnc3n2CC(=O)NCc2ccccc2)c1	nt	-8%[46.1 µM]	nt	nt	nt
CC(C)(C)NC(=O)C(c1ccc(O)cc1)N(C(=O)CCC(=O)Nc1nccs1)c1ccccc1F (stereo not given)	?	10%	-13%	-12	2
NS(=O)(=O)c1ccc2nc(NC(=O)c3ccc(Br)o3)sc2c1	8%	3%	-1%	50*	24*
N/C(=N\OC(=O)c1ccc(Br)o1)c1cccnc1	0%[46.1 µM]	12%	0%	103*	35*
CNC(=O)COC(=O)c1ccccc1C(=O)c1ccc(Cl)c([N+](=O)[O-])c1	nt	nt	-1%	41	33*
O=C(Nc1ccc(F)c(Cl)c1)C1CCN(c2ncccn2)CC1	2%[46.1 µM]	3%[46.1 µM]	nt	nt	nt
Cc1cccc(-n2cc(CN3CCCN(C=O)CC3)c(-c3cccc(F)c3)n2)c1	?	12%	-18%	52*	24*
CCOC(=O)c1sc(NC(=O)c2cccs2)nc1C	1%	nt	4%	70*	17*
Cc1ccc(-c2nc3ccc(Cl)cc3n2OC(=O)N(C)C)cc1	?	-5%	-7%	124*	36
Cc1ccc(NC(=O)CN2CCCC2)cc1Br	?	18%[46.1 µM]	-3%	6	7
